Only some compounds are listed: those with a hit (about 3.1% of all), similar ones and a draw of the others.
PAFAH1B2 inh: PAFAH1B2 enzyme inhibitors, primary screen, biochemical, fluorescence polarization, human; recombinant PAFAH1B2, FP-rhodamine activity probe; inhibition, % at 3.39 µM; 340,000 compounds, 1.2% hits; AID 492953, 2010;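 active = inhibition above the mean of all tested compounds plus 3 SD, cut at about 24% in these data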
Rin1-Abl PPI inh: inhibitors of Rin1-Abl protein binding, primary screen, biochemical, TR-FRET | Tyrosine-protein kinase ABL1 (Homo sapiens) + Ras and Rab interactor 1 (Homo sapiens), … | inhibition, % at 7.35 µM | 360,000 compounds, 0.4% hits; in the data active = inhibition above about 5%, passing the limit was not always enough
E coli Lon inh: inhibitors of E. coli Lon protease, primary screen, biochemical, fluorescence polarization; AID 602123, 2011; 360,000 compounds, 0.42% hits; P0A9M0; purified E. coli Lon protease; inhibition, % at 7.94 µM; in the data active = inhibition above about 13%, passing the limit was not always enough
pPAFAH inh: pPAFAH enzyme inhibitors, primary screen, biochemical, fluorescence polarization, human | Platelet-activating factor acetylhydrolase (Homo sapiens), Q13093 | recombinant pPAFAH, FP-rhodamine probe fluorescence polarization | inhibition, % at 3.39 µM | 330,000 compounds, 1.5% hits;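 active = inhibition above the mean inhibition across the screen plus 3 SD, cut at about 25% in these data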;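 also: inhibitors block binding of the rhodamine activity-based probe so polarization drops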
Target sequence (Q13093 whole entry, looked up): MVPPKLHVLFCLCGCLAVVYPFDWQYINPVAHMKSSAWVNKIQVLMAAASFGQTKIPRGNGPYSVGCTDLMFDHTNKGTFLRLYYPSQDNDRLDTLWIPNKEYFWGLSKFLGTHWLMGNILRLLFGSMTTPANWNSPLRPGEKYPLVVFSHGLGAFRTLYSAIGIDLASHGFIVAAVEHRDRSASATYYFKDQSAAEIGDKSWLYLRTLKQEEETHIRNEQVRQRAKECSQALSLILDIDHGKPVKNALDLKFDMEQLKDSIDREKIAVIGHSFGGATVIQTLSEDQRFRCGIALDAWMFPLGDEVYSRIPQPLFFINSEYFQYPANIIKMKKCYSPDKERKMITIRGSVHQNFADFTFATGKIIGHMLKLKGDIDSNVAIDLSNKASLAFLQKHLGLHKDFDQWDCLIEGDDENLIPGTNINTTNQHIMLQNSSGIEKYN
PAFAH1B3 FP inh: PAFAH1B3 enzyme inhibitors, primary screen, biochemical, fluorescence polarization, human; inhibition, % at 3.39 µM; 340,000 compounds, 0.28% hits; AID 492972, 2010; Platelet-activating factor acetylhydrolase IB subunit alpha1 (Homo sapiens), Q15102; recombinant PAFAH1B3, FP-rhodamine probe;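 active = inhibition above the screen-wide average of all tested compounds plus 3 SD, cut at about 25% in these data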
Target sequence (Q15102 whole entry, looked up): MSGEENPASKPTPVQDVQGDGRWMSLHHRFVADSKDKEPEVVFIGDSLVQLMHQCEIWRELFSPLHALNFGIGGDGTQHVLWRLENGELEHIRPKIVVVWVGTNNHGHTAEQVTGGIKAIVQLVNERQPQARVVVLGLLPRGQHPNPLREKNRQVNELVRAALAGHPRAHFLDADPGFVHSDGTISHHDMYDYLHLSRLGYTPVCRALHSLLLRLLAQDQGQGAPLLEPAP
PAFAH2 FP inh: PAFAH2 enzyme inhibitors, primary screen, biochemical, fluorescence polarization, human. Platelet-activating factor acetylhydrolase 2, cytoplasmic (Homo sapiens), Q99487. recombinant PAFAH2, FP-rhodamine activity probe. inhibition, % at 3.39 µM. 340,000 compounds, 0.99% hits;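 active = inhibition above the mean over all tested compounds plus 3 SD, cut at about 30% in these data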;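 also: inhibitors block probe labeling of enzyme so polarization drops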
Of the large screens only hits and unclear results are named; the others gave an inactive call.

N#CC1=C(N)C2=CCCC[C@H]2[C@H](c2ccc(Br)cc2)C1(C#N)C#N	pPAFAH inh 28
O=C(COC(=O)c1cc(S(=O)(=O)N2CCCC2)ccc1O)Nc1ccccc1Br	PAFAH2 FP inh 49.4
COc1ccc(NS(=O)(=O)c2cc(N)ccc2N2CCCC2)cc1	none
Cc1ccc(C)c(NS(=O)(=O)c2ccc(OCC(=O)NCC3CCCO3)cc2)c1 (stereo unspecified)	pPAFAH inh 28.0
COC(=O)c1ccc(COC(=O)c2ccc(CS(=O)(=O)c3ccc(C)cc3)cc2)cc1	none
CC(C)NC(=O)N(C)C[C@H]1Oc2c(NC(=O)C3CC3)cccc2C(=O)N([C@H](C)CO)C[C@@H]1C	none
C=C(CN(C)C)C(=O)c1ccc2c(c1)OCO2	none (no result: pPAFAH inh)
COC(=O)c1ccccc1CSc1nsc(/C=C/N(C)C)c1C#N	pPAFAH inh 28.2
CC1CCCN(C(=O)CN2C(=O)CSc3ccc(S(=O)(=O)N4CCOCC4)cc32)C1 (stereo unspecified)	none
CCCc1cc(=O)oc2cc(C)cc(OCC(=O)NC(Cc3ccc(Cl)cc3)C(=O)O)c12 (stereo unspecified)	PAFAH1B2 inh 27
O=C(COC(=O)c1ccccc1Br)Nc1cc(S(=O)(=O)N2CCOCC2)ccc1N1CCCC1	none
CN(Cc1ccc(C(C)(C)C)cc1)C(=O)c1ccc2c(=O)n3c(nc2c1)CCC3	none
COc1cc2[nH]c(C(=O)N(C)Cc3ccccc3)cc2c(OC)c1OC	none
O=C(COC(=O)C1CCN(/C=C/C(=O)C(F)(F)F)CC1)Nc1cccc(F)c1	none
O=S(=O)(Nc1ccc(C(O)(C(F)(F)F)C(F)(F)F)cc1)c1cccc2cccnc12	none (no result: PAFAH1B2 inh, pPAFAH inh, PAFAH1B3 FP inh, PAFAH2 FP inh)
Nc1ncccc1C(=O)OCC(=O)N1CCN(S(=O)(=O)c2ccc(Cl)cc2)CC1	PAFAH1B2 inh 24.2
Cc1cc[n+](-c2[nH]c(=O)sc2/C=N/N=C(\[O-])CCn2c3ccccc3c3ccccc32)cc1	pPAFAH inh 32 (no result: PAFAH1B2 inh, PAFAH1B3 FP inh, PAFAH2 FP inh)
c1ccc(CCNCc2ccco2)nc1	none (no result: pPAFAH inh)
N=C1SCC(=O)N1c1ncc(Cc2ccccc2Cl)s1	none (no result: pPAFAH inh)
COc1cccc(N=C2NC(=O)/C(=C/c3cc([N+](=O)[O-])ccc3O)S2)c1	PAFAH1B2 inh 27.3, PAFAH1B3 FP inh 39.0, PAFAH2 FP inh 39.7
Cc1cc(NC(=O)c2cccnc2)ccc1Br	none
O=C(Cc1ccc(S(=O)(=O)N2CCOCC2)s1)Nc1nc2c(s1)CCCC2	pPAFAH inh 32.5
CC(C)(C)c1ccc(S(=O)(=O)/N=C2\C=C(NS(=O)(=O)c3ccccc3)C(=O)c3ccccc32)cc1	PAFAH1B2 inh 41
CCc1ccc(NC(=O)COC(=O)CCC2CCCC2)cc1	none
CCN(CC1CCCO1)C(=O)c1cc(COc2ccccc2SC)on1 (stereo unspecified)	none
CC(=O)N1CCOc2ccc(S(=O)(=O)NCCc3ccccc3)cc21	none
Cc1ccc(S(=O)(=O)CCC(=O)OCC(=O)N2CCN(S(=O)(=O)c3ccc(Cl)cc3)CC2)cc1	none
Cc1ccccc1NS(=O)(=O)c1ccc(C(=O)NCC2CCCO2)cc1 (stereo unspecified)	pPAFAH inh 24.6
C=CCSc1n[nH]c2nc3c(c(=O)n12)C1(CCCC1)Cc1ccccc1-3	PAFAH1B2 inh 44.1
COC(=O)[C@]12CCCCC=C1N(Cc1cccc3ccccc13)C(=O)[C@H](CC(=O)NCc1ccc(C)o1)C2	none (no result: PAFAH1B2 inh, Rin1-Abl PPI inh, pPAFAH inh, PAFAH1B3 FP inh, PAFAH2 FP inh)
CN(Cc1cccs1)C(=O)CCNS(=O)(=O)c1ccc(Br)cc1	PAFAH1B2 inh 31.8
CC1CCN(Cc2nnnn2CCCC(=O)N(C)C(C)c2ccccn2)CC1 (stereo unspecified)	none
COc1ccccc1CNC(=O)COC(=O)C1CCN(c2ccc(C(F)(F)F)cn2)CC1	none
COc1cc(-c2nc3ccc(C)cn3c2NCc2ccccc2)ccc1-c1cccc(Cl)c1	pPAFAH inh 30.4
O=C1NC[C@H](CCCCN2C[C@H](Cc3ccccc3)N(CC3CCCCC3)C(=O)C2=O)N(CCc2ccccc2)C1=O	none (no result: PAFAH1B2 inh, Rin1-Abl PPI inh, pPAFAH inh, PAFAH1B3 FP inh, PAFAH2 FP inh)
CCCCCCCN=CC1=C(O)CC(c2ccccc2)CC1=O (stereo unspecified)	PAFAH1B2 inh 26.3
COc1ccc(OCC(=O)OCC(=O)Nc2cc(S(=O)(=O)N3CCOCC3)ccc2Cl)cc1	pPAFAH inh 29.1
Cc1ccc(CSC2=Nc3sccc3C3=NC(=O)CN23)cc1	pPAFAH inh 27
CCOC(=O)N1CCC(NC(=O)CC2C(=O)NCCN2Cc2cccc(F)c2F)CC1 (stereo unspecified)	none
CCOc1ccc(NS(=O)(=O)c2ccc3c(c2)N(C(C)=O)CCO3)cc1	pPAFAH inh 32.0
O=[N+]([O-])c1ccccc1CCc1cnc(Cl)s1	none
COc1ccc(N2C(c3ccsc3)=Cc3cc4c(cc3C2c2c[nH]c3ccccc23)OCO4)cc1 (stereo unspecified)	none (no result: PAFAH1B2 inh, Rin1-Abl PPI inh, pPAFAH inh, PAFAH1B3 FP inh, PAFAH2 FP inh)
O=C(CC[C@H]1O[C@@H](n2cnc3c(NC(=O)c4ccccc4)ncnc32)[C@H](O)[C@@H]1O)NCCCN1CCCC1=O	none (no result: PAFAH1B2 inh, pPAFAH inh, PAFAH1B3 FP inh, PAFAH2 FP inh)
CSCCC(=O)Nc1cc(S(=O)(=O)N2CCOCC2)ccc1N1CCN(C)CC1	none
O=C(CSc1ccc(-c2ccc(Br)cc2)nn1)NC1CCCC1	none
CCn1c(CSCc2ccc(F)cc2)nnc1SCC(=O)NCc1ccccc1	PAFAH1B2 inh 29.9
O=C(Cc1ccc(S(=O)(=O)N2CCOCC2)s1)Nc1ccc2c(c1)CCC2	none
Cc1ccccc1NS(=O)(=O)c1ccc(C(=O)NCC(c2ccco2)N2CCCCC2)cc1 (stereo unspecified)	pPAFAH inh 33.5
Cc1ccc(S(=O)(=O)NCC(=O)OCCOc2ccc(Br)cc2)cc1	PAFAH1B2 inh 30.0
CC1CC(C)CN(C(=O)CN2C(=O)NC(c3ccccc3)(c3ccccc3)C2=O)C1 (stereo unspecified)	PAFAH1B2 inh 26.1
[C-]#[N+][C@H](O[C@@H]1O[C@H](CO)[C@@H](O)[C@H](O)[C@H]1O)c1ccccc1	none
COc1ccc(CNC(=O)COc2ccc(S(=O)(=O)N3CCCCC3)cc2)cc1	pPAFAH inh 27.5
N#Cc1ccsc1NC(=O)CN1C(=O)NC2(CCCC2)C1=O	pPAFAH inh 27
CC(CNC(=O)CN1C(=O)NC2(CCOc3ccccc32)C1=O)c1ccccc1 (stereo unspecified)	PAFAH1B2 inh 28.2
N#C/C(=C\c1ccc(N2CCOCC2)o1)C(=O)NC1CCCCC1	PAFAH1B2 inh 24.4
O=C(c1ccccc1F)N1CCN(Cc2cccc(Cl)c2)CC1	pPAFAH inh 28.9
CCOc1cc(/C=C2\SC(=O)N(CC(=O)Nc3ccccc3F)C2=O)cc([N+](=O)[O-])c1O	pPAFAH inh 32.1, PAFAH2 FP inh 34.1
CC(C)C(CCNCc1ccccn1)c1ccc(Cl)cc1 (stereo unspecified)	PAFAH1B2 inh 45.0, PAFAH1B3 FP inh 34.6, PAFAH2 FP inh 45.2
COc1ccccc1-c1nnc(SCC(=O)Nc2cccnc2Cl)n1C	none
COc1cc(Cl)c(C)cc1NC(=O)CSc1ccc(C)cc1	PAFAH1B2 inh 34
O[C@H]1CN(CC2CCCCC2)[C@@H](c2ccccc2)C[C@@H]1n1cc(C2CC2)nn1	none (no result: PAFAH1B2 inh, pPAFAH inh, PAFAH1B3 FP inh, PAFAH2 FP inh)
CN(Cc1ccccc1)C(=O)COC(=O)C12CC3CC(CC(Br)(C3)C1)C2	PAFAH1B2 inh 42
COc1ccc2[nH]c(=O)c(CN(CC3CCCO3)S(=O)(=O)c3ccccc3F)cc2c1 (stereo unspecified)	none
CCN(CC)c1ccc(/C=N/NC(=O)c2cccc(S(=O)(=O)Nc3ccccc3OC)c2)cc1	none
CC(C)(C)c1ccc(OCC(=O)N2CCN(c3ccccn3)CC2)cc1	none

Screens (PubChem)
